Reference: PubChem BioAssay AID1159580 (chemical genetic matrix, 2015)
In all, about 5,500 compounds went through this assay and about 2,000 (36%) were called active. Another 18% or so got no clear call; they are omitted. No stated cut-off is given here; in the data, active means normalized growth mostly below about 0.91 (no sharp cut-off); inconclusive means no clear call, values can overlap the other calls; inactive means mostly above about 0.92. The list shows a part of the results.

Test: chemical genetic growth profiling, strain panel (AID 1159580);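 further: tested at 20 µM; growth read once vehicle control cultures reached saturation at 30 °C; 1 = growth at the plate median or of vehicle wells; lower values mean less growth of the strain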
Conditions: growth OD

Measured: normalized growth

N#CC(c1ccccc1)N1CCCCC1 (stereo not drawn)
inactive: S. cerevisiae deletion strains, locus YAL013W, strain DEP1, hits give low values 1.04 | S. cerevisiae deletion strains, locus YBR229C, strain ROT2, hits give low values 0.995 | S. cerevisiae deletion strains, locus YDL101C, strain DUN1, hits give low values 1 | S. cerevisiae deletion strains, locus YDL134C, strain PPH21, hits give low values 0.99 | S. cerevisiae deletion strains, locus YDR150W, strain NUM1, hits give low values 0.964 | S. cerevisiae deletion strains, locus YEL061C, strain CIN8, hits give low values 1.02 | S. cerevisiae deletion strains, locus YGR078C, strain PAC10, hits give low values 1 | S. cerevisiae deletion strains, locus YHR030C, strain SLT2, hits give low values 1.04 | S. cerevisiae deletion strains, locus YHR087W, strain rtc3, hits give low values 0.995 | S. cerevisiae deletion strains, locus YJR043C, strain POL32, hits give low values 0.994 | S. cerevisiae deletion strains, locus YJR075W, strain HOC1, hits give low values 0.984 | S. cerevisiae deletion strains, locus YKL190W, strain CNB1, hits give low values 0.99 | S. cerevisiae deletion strains, locus YLR039C, strain RIC1, hits give low values 0.969 | S. cerevisiae deletion strains, locus YLR058C, strain SHM2 (second series), hits give low values 0.987 | S. cerevisiae deletion strains, locus YLR085C, strain ARP6, hits give low values 1.02 | S. cerevisiae deletion strains, locus YLR262C, strain YPT6, hits give low values 1.02 | S. cerevisiae deletion strains, locus YML094W, strain GIM5, hits give low values 1.02 | S. cerevisiae deletion strains, locus YMR219W, strain ESC1, hits give low values 1.01 | S. cerevisiae deletion strains, locus YMR263W, strain SAP30, hits give low values 1.01 | S. cerevisiae deletion strains, locus YMR307W, strain GAS1, hits give low values 0.928 | S. cerevisiae deletion strains, locus YNL153C, strain GIM3, hits give low values 1 | S. cerevisiae deletion strains, locus YNL298W, strain CLA4 (second series), hits give low values 0.985 | S. cerevisiae deletion strains, locus YNL322C, strain KRE1, hits give low values 1.01 | S. cerevisiae deletion strains, locus YNR030W, strain Alg12, hits give low values 1 | S. cerevisiae deletion strains, locus YPL055C, strain LGE1, hits give low values 1.03 | S. cerevisiae deletion strains, locus YPL241C, strain CIN2, hits give low values 0.975 | S. cerevisiae deletion strains, locus YPR135W, strain CTF4, hits give low values 1.19 | S. cerevisiae strains, strain wild type, hits give low values 0.985
